# Several values for one entry are separate records, joined by “and”; a condition that tells them apart may be missing. Equal entries are not always repeated. Results filed as inconclusive are left out. A call without a number means that no potency is given here. Activity calls are given as the source filed them. For most assays here, calls come from the whole dose curve; as a rule, active = well fitted curve in the direction sought with a large enough effect; inconclusive = small, poorly fitted or top-dose-only effect, or another doubt; inactive = no such curve, though single readings can be large; an effect the other way counts as inactive or inconclusive.
# What was measured:
# [1] = High-throughput drug toxicity screening in the BPDCN cell line Gen2.2 (AID 1224824; call rule not given here;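 note: cells exposed to compounds for 48 h before reading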); conditions: Gen2.2 BPDCN cells; at 45.8 µM (top of the series)
# Procedure, shortened: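 Gen2.2, 500 cells/well, phenol red-free RPMI/10% FBS/Pen-Strep; 48 h cpd, 37 °C/5% CO2; CTG lum, 15 min RT. Norm: DMSO = 100%, bortezomib 9.2 uM final = 0%.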
# [2] = High-throughput drug toxicity screening in the BPDCN cell line Cal-1 (AID 1224825; call rule not given here); conditions: Cal-1 BPDCN cell viability, qHTS; at 45.8 µM (top of the series)
# Procedure, shortened: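 Exponentially growing Cal-1 cells, 500 per well in phenol red-free RPMI with 10% FBS, were exposed to compounds for 48 h at 37 °C, 5% CO2. Viability was read by CellTiter-Glo luminescence and normalised to DMSO (100%) and 9.2 uM bortezomib (0%).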
# [3] = Identifying Small Molecule Inhibitors of Pancreatic Cancer Stem Cells (SN12C, Adherent) (AID 1259358);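 note: cell survival measured after 48 h of compound exposure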
# Procedure, shortened: (§1)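 Viability is scored by CellTiter-Glo luminescence 48 h after dosing, expressed as percent activity against vehicle and no-cell references. Spheroid formats rely on cells cultured 14 days in stem cell media beforehand.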
# [4] = Identifying Small Molecule Inhibitors of Pancreatic Cancer Stem Cells (Panc1, Spheroid) (AID 1259359);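 note: compound exposure lasted 48 h before reading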
# Procedure, shortened: as §1
# [5] = Immunotoxin (HA22) sensitization/mitigation study. Vehicle arm (PBS) (AID 1159510; call rule not given here; note: potency is the fitted concentration of half-maximal effect)
# [6] = Immunotoxin (SS1P) sensitization/mitigation study. Vehicle arm (DMEM) (AID 1159513; call rule not given here; note: potency is the fitted concentration of half-maximal effect)
# [7] = qHTS assay for measurement of the activity of small molecule inhibitors on Zika virus induced Caspase-3 activity in human astrocytoma cells (AID 1224859)
# Procedure, shortened: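 Percent inhibition of virus-induced caspase-3/7 signal is calculated against uninfected and ZIKV-infected control cells. Cells are SNB-19, infected at 2 FFU/cell for 6 h after 1 h compound exposure.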
# [8] = Identifying Small Molecule Inhibitors of Pancreatic Cancer Stem Cells (SN12C, Spheroid) (AID 1259360); conditions: Potency: SN12C spheroid viability; note: potency is the fitted concentration of half-maximal effect
# Procedure, shortened: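 After a 4 h attachment period, compounds were pinned into wells and cultures held 48 h under standard incubator conditions. Viability was then measured as CellTiter-Glo luminescence following 10 min at room temperature.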
# [9] = Ebola virus entry assay, reporter ratio channel; AC50: Channel type: primary unless noted; outcome: Channel type: primary unless noted
# [10] = qHTS assay for measurement of the activity of small molecule inhibitors on Zika virus induced Caspase-3 activity in human iPSC derived neural progenitor cells (hNPCs) (AID 1224857); note: nearly all actives have a fitted effect of over 65% in size; note: potency is the fitted concentration of half-maximal effect
# Procedure, shortened: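 Cells were plated at 350 per well and grown 16 to 20 hours. Compound pretreatment lasted one hour, after which ZIKV (2 FFU/cell) was added for 6 hours. Percent inhibition was normalized between uninfected and infected controls.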
# [11] = qHTS assay to identify small molecule inhibitors of chordoma cells - UCH-1 (AID 1259355); note: nearly all actives have a fitted effect of over 55% in size
# Procedure, shortened: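 Luminescent ATP read-out (CellTiter-Glo, 30min at room temperature) measured viability of UCH-1 cells exposed for 48hr to test drugs at 15 concentrations, co-dosed with a five-agent combination of auranofin, camptothecin, doxorubicin, rubitecan and topotecan.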
# [12] = qHTS assay to identify small molecule inhibitors of chordoma cells - UCH-2 (AID 1259356)
# [13] = Ebola virus entry cell assay, ratio channel
# [14] = qHTS Screen of the MIPE 4.0 Collection Against Ewings Sarcoma (RDES) (AID 1259252); note: potency is the fitted concentration of half-maximal effect; nearly all actives have a fitted effect of over 35% in size
# Procedure, shortened: (§2)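 Compound titrations go onto adherent log-phase cells 4 h after seeding, incubate 48 h at 37C, then CellTiter-Glo luminescence reports viability relative to DMSO and cell-free controls.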
# [15] = qHTS Screen of the MIPE 4.0 Collection Against Ewings Sarcoma (EW8) (AID 1259255); note: potency is the fitted concentration of half-maximal effect; nearly all actives have a fitted effect of over 35% in size
# Procedure, shortened: as §2
# [16] = qHTS Screen of the MIPE 4.0 Collection Against Ewings Sarcoma (TC32) (AID 1259256); note: potency is the fitted concentration of half-maximal effect; nearly all actives have a fitted effect of over 45% in size
# Procedure, shortened: as §2
structure (smiles),measurement,setting,value
Cc1cc(SCc2sc(-c3ccc(C(F)(F)F)c(F)c3)nc2C)ccc1OCC(=O)O,"cell viability, % of control (lower = more cytotoxic)",[1],144%
same,viability (% of control),[2],109%
same,Potency,[3],inactive
same,outcome,[4],inactive
COC[C@H]1OC(=O)c2coc3c2[C@@]1(C)C1=C(C3=O)C2CCC(=O)[C@@]2(C)C[C@H]1OC(C)=O (stereo partly drawn),Potency,[5],5.9 µM (active)
same,Potency,[6],16.6 µM (active)
same,outcome,[7],inactive
same,Potency,[3],inactive
same,Potency,[8],18.7 µM (active)
Oc1ccc(Cl)cc1Cc1ccccc1,AC50,[9],10 µM (active) and 14.1 µM (active)
same,Potency,[10],inactive
same,outcome,[7],inactive
same,Potency,[11],inactive
same,Potency,[12],inactive
O=C(c1ccc(OCCN2CCCCC2)cc1)c1c(-c2ccc(O)cc2)sc2cc(O)ccc12,AC50,[13],5.01 µM (active)
CC(CCc1ccccc1)NC(C)C(O)c1ccc(O)cc1 (stereo not drawn),AC50,[9],35.5 µM (active)
same,outcome,[7],inactive
same,Potency,[12],inactive
CC[C@@H](CO)NC(=O)[C@@H]1C=C2c3cccc4[nH]cc(c34)C[C@H]2N(C)C1,AC50,[9],10 µM (active)
same,Potency,[10],inactive
same,outcome,[7],inactive
same,Potency,[11],inactive
same,Potency,[12],inactive
Clc1ccc(COC(Cn2ccnc2)c2ccc(Cl)cc2Cl)cc1 (stereo not drawn),AC50,[9],3.55 µM (active)
same,Potency,[10],inactive
same,outcome,[7],inactive
same,Potency,[11],inactive
same,Potency,[12],inactive
CC(O)(CS(=O)(=O)c1ccc(F)cc1)C(=O)Nc1ccc(C#N)c(C(F)(F)F)c1 (stereo not drawn),Potency,[6],inactive
same,"cell viability, % of control (lower = more cytotoxic)",[1],9.43%
same,viability (% of control),[2],3.75%
same,Potency,[10],inactive
same,outcome,[7],inactive
same,Potency,[14],0.59 µM (active)
same,Potency,[15],3.72 µM (active)
same,Potency,[16],2.64 µM (active)
same,Potency,[3],inactive
C#CCOC(C(=O)OCCN(C)C)(c1ccccc1)c1ccccc1,AC50,[9],14.1 µM (active)
same,outcome,[7],inactive
same,Potency,[11],inactive
same,Potency,[12],inactive
CN1C[C@H](CNC(=O)OCc2ccccc2)C[C@@H]2c3cccc4c3c(cn4C)C[C@H]21,AC50,[9],3.98 µM (active)
same,Potency,[10],inactive
same,outcome,[7],inactive
same,Potency,[11],inactive
same,Potency,[12],inactive
COC1(CS(=O)c2ccccc2)CCN(CCc2c[nH]c3ccc(F)cc23)CC1 (stereo not drawn),Potency,[6],inactive
same,"cell viability, % of control (lower = more cytotoxic)",[1],66.1%
same,viability (% of control),[2],80.6%
same,Potency,[10],20.9 µM (active)
same,outcome,[7],inactive
c1ccc2c(c1)Nc1ccccc1S2,outcome,[9],inactive
same,outcome,[7],inactive
same,Potency,[11],inactive
same,Potency,[12],inactive
Oc1cc(Cl)ccc1Oc1ccc(Cl)cc1Cl,AC50,[9],7.08 µM (active) and 14.1 µM (active)
same,Potency,[10],inactive
same,outcome,[7],inactive
same,Potency,[12],inactive
CNC(=O)c1ccc(N2C(=S)N(c3ccc(C#N)c(C(F)(F)F)c3)C(=O)C23CCC3)cc1F,"cell viability, % of control (lower = more cytotoxic)",[1],16.5%
same,viability (% of control),[2],7.78%
same,outcome,[7],inactive
same,Potency,[14],20.9 µM (active)
same,Potency,[16],23.5 µM (active)
Oc1ccccc1-c1ccccc1,outcome,[9],inactive
same,outcome,[7],inactive
same,Potency,[11],inactive
same,Potency,[12],inactive
COc1ccccc1N1CCNCC1,outcome,[9],inactive
same,Potency,[10],inactive
same,outcome,[7],inactive
same,Potency,[11],inactive
same,Potency,[12],inactive
CS(=O)c1ccc(-c2nc(-c3ccc(F)cc3)c(-c3ccncc3)[nH]2)cc1 (stereo not drawn),Potency,[5],inactive
same,Potency,[6],inactive
c1ccc(C2CC2)c(OCC2=NCCN2)c1,AC50,[9],39.8 µM (active)
same,outcome,[7],inactive
same,Potency,[11],inactive
same,Potency,[12],inactive
Cc1sc2c(c1C)C(c1ccc(Cl)cc1)=N[C@@H](CC(=O)OC(C)(C)C)c1nnc(C)n1-2,Potency,[5],0.0743 µM (active)
same,Potency,[6],10.5 µM (active)
same,"cell viability, % of control (lower = more cytotoxic)",[1],1.32%
same,viability (% of control),[2],2.41%
same,Potency,[10],inactive
same,outcome,[7],inactive
same,Potency,[14],1.48 µM (active)
same,Potency,[15],16.6 µM (active)
same,Potency,[16],1.32 µM (active)
CCCN1CCC[C@@H]2Cc3nc(N)ncc3C[C@H]21,AC50,[9],39.8 µM (active)
same,Potency,[10],inactive
same,outcome,[7],inactive
same,Potency,[11],inactive
same,Potency,[12],inactive
